The values that follow come from paper PMC4336329 (PLoS ONE, 2015).

Among all 310,000 compounds or so, about 14,000 (4.5%) showed an effect of 50% or more. The effect is printed as a negative number. Shown is part of a subset that was picked to be rich in strong results.
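Also: peak tail current of the secondary pulse compared with the same well before compound.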

Sequence of human ether-à-go-go-related gene (hERG) potassium channel (Q12809 whole entry, looked up): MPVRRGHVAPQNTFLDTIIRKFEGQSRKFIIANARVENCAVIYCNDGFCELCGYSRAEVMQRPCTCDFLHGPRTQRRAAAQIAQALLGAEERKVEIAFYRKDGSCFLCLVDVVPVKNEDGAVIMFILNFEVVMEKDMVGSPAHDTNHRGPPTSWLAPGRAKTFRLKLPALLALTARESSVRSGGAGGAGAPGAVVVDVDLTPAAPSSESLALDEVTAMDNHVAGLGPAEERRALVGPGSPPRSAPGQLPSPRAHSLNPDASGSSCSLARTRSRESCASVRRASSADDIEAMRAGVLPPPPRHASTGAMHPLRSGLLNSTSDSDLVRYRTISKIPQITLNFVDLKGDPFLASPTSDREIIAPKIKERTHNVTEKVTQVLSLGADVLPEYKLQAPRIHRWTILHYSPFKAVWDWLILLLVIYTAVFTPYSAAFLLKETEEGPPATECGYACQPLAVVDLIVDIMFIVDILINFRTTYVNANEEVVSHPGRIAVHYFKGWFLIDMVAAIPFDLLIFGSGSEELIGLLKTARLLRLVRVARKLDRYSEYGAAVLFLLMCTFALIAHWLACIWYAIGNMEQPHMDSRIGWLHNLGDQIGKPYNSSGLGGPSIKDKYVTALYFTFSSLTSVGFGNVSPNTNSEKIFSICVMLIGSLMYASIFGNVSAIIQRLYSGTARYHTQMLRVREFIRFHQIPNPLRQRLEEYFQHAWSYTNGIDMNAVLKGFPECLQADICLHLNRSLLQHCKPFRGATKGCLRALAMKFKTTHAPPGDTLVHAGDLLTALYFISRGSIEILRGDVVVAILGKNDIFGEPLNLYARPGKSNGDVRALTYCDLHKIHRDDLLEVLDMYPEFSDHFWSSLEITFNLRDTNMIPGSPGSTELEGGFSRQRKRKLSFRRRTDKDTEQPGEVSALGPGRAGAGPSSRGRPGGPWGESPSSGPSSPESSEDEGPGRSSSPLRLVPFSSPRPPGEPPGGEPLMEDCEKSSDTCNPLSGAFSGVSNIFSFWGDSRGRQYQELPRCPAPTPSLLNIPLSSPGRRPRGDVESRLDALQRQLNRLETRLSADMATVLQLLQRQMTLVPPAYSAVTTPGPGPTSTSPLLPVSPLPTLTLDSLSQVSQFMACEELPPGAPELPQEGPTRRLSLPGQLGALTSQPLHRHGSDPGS

The experiment has as its target human ether-à-go-go-related gene (hERG) potassium channel (human, UniProt Q12809). Description: primary screen, population patch clamp on CHO cells stably expressing hERG; higher = less effect of the substance.
Take `Cc1cn2c(N)c(/C=C3\C=Nc4ccccc43)c(=O)nc2s1`: the “hERG current change (%, negative = inhibition) at 10uM” value is 2.43%.

Consider `COc1cc(/C=N/Nc2nc(=O)[nH]nc2C)ccc1O`, for which the “hERG current change (%, negative = inhibition) at 10uM” value is 4.93%.

Consider `c1ccc(-c2cn(C[C@H]3CC[C@H](Cn4cc(-c5ccccn5)nn4)O3)nn2)nc1`, for which the “hERG current change (%, negative = inhibition) at 10uM” value is -9.3%.

Take `O=C(c1ccc2c(Cl)c3c(nc2c1)CCCC3)N1CCC(N2CCCCC2)CC1`: the “hERG current change (%, negative = inhibition) at 10uM” value was -46%.

In the case of `C/C(CC(=O)Nc1ccc(N(C)C)cc1)=N\NC(=O)c1ccccn1`, the “hERG current change (%, negative = inhibition) at 10uM” value is listed as 7.77%.

Regarding `O=C(NCCCN1CCOCC1)c1cc(Cl)ccc1OCc1ccccc1`, the “hERG current change (%, negative = inhibition) at 10uM” value is listed as -55.7%.

Regarding `CN(NS(=O)(=O)c1ccc(Br)cc1)c1nc(C(F)(F)F)nc2ccccc12`, the “hERG current change (%, negative = inhibition) at 10uM” value is on record as 12.2%.

Take `CS(=O)(=O)CCC(C(=O)OCc1ccc(Br)cc1)N1C(=O)c2ccccc2C1=O` (stereo not drawn): the “hERG current change (%, negative = inhibition) at 10uM” value is given as -0.0845%.

Regarding `O=C(O)CCC(=O)N1N=C(c2ccco2)CC1c1ccco1` (stereo not drawn), the “hERG current change (%, negative = inhibition) at 10uM” value was -78.1%.

Turning to `COc1ccccc1/C=N/NC(=O)c1ccc2c(c1)OCO2`, the “hERG current change (%, negative = inhibition) at 10uM” value is given as 7.71%.

Turning to `Cc1cc(N2CCN(C)CC2)nc2ccc(NC(=O)CCC(=O)NCCC(C)C)cc12`, the “hERG current change (%, negative = inhibition) at 10uM” value was 13.8%.

On to `COCCn1c(-c2ccccc2F)n[nH]c1=S`, for which the “hERG current change (%, negative = inhibition) at 10uM” value stood at 21.5%.

With `CCOC(=O)c1cc(CC)sc1NC(=O)CN1CCN(C(=O)c2ccco2)CC1`, the “hERG current change (%, negative = inhibition) at 10uM” value was -67.2%.

Regarding `COCCCn1c(SCC(=O)Nc2oc(C)c3c(C)n[nH]c(=O)c23)nc2sc3c(c2c1=O)CCC3`, the “hERG current change (%, negative = inhibition) at 10uM” value is recorded as -49.7%.

Regarding `Cn1cc(/C=N/NC(=O)c2cccc([N+](=O)[O-])c2)c2ccccc21`, the “hERG current change (%, negative = inhibition) at 10uM” value is 14.8%.

For the compound `O=c1c2cc3c(cc2[nH]c(=S)n1CCN1CCOCC1)OCO3`, the “hERG current change (%, negative = inhibition) at 10uM” value turned out to be 9.66%.

For `Cc1ccc(C(=O)CNc2ccccc2)cc1`, the “hERG current change (%, negative = inhibition) at 10uM” value was 16.2%.

On to `CC(=O)Nc1ccc(/C=N/NC(=O)CCN2CCN(c3ccccc3)CC2)cc1`, for which the “hERG current change (%, negative = inhibition) at 10uM” value is recorded as -2.3%.

Regarding `COc1ccc(CCNC(=O)C2CCN(C(=O)c3ccc(Cl)cc3)CC2)cc1OC`, the “hERG current change (%, negative = inhibition) at 10uM” value is listed as 2.77%.

For the compound `NC1=NC(=O)C(Cc2ccccc2)S1` (stereo not drawn), the “hERG current change (%, negative = inhibition) at 10uM” value is listed as 2.01%.

Turning to `CC(CNC(=O)CCS(=O)(=O)c1ccc2c(c1)NC(=O)CO2)c1ccccc1` (stereo not drawn), the “hERG current change (%, negative = inhibition) at 10uM” value is on record as -6.68%.

On to `CN(C)C1=NCCN1CCc1ccc(F)cc1`, for which the “hERG current change (%, negative = inhibition) at 10uM” value is recorded as -9.03%.

With `O=C(CSc1nnc(-c2ccccc2)c(-c2ccccc2)n1)NCc1ccco1`, the “hERG current change (%, negative = inhibition) at 10uM” value is -55.5%.

For `CCC1CCCCN1C(=O)c1ccc(OC2CCN(C(=O)COC)CC2)cc1` (stereo not drawn), the “hERG current change (%, negative = inhibition) at 10uM” value is recorded as 6.08%.

Turning to `CCc1ccc(S(=O)(=O)N2c3ccc(C)cc3C3CN(C)CCC32)cc1` (stereo not drawn), the “hERG current change (%, negative = inhibition) at 10uM” value is -60.4%.

Consider `CCOc1ccc(OCCNC(=O)c2oc3ccccc3c2COC)cc1`, for which the “hERG current change (%, negative = inhibition) at 10uM” value was -32.5%.

For `COc1cc(N2C(=O)CC3(CCCC3)CC2=O)cc(OC)c1OC`, the “hERG current change (%, negative = inhibition) at 10uM” value is 4.04%.

As to `Cc1cc(C)n(CC(O)CN(c2ccccc2)S(=O)(=O)c2ccc3ccccc3c2)n1` (stereo not drawn), the “hERG current change (%, negative = inhibition) at 10uM” value is given as -6.13%.

`O=C1C2Sc3[nH]c(=O)sc3C(c3ccccc3)C2C(=O)N1c1ccccc1` (stereo not drawn): the “hERG current change (%, negative = inhibition) at 10uM” value is -2.84%.

With `COc1cc(Nc2nc(SCC#N)nc3ccccc23)cc(OC)c1OC`, the “hERG current change (%, negative = inhibition) at 10uM” value was -32%.

`O=C1CC2(CCN(C(=O)c3ccc(F)cc3)CC2)Oc2ccccc21`: the “hERG current change (%, negative = inhibition) at 10uM” value is given as -76%.

With `O=C(NCc1ccccc1)c1cc(S(=O)(=O)N2CCCCC2)ccc1N1CCOCC1`, the “hERG current change (%, negative = inhibition) at 10uM” value is on record as -20.1%.

For `Cc1ccc(-c2ccc(=O)n(CCC(=O)N3CCN(c4ccccc4)CC3)n2)cc1`, the “hERG current change (%, negative = inhibition) at 10uM” value was -49.1%.

`COc1ccc(CNCCC(c2ccc(F)cc2)c2ccc(OC)cc2)cc1` (stereo not drawn): the “hERG current change (%, negative = inhibition) at 10uM” value is -82.3%.

Consider `Cc1ccc(NC(=O)Cn2nnc(C(=O)NCc3ccco3)c2N)c(C)c1`, for which the “hERG current change (%, negative = inhibition) at 10uM” value is reported as 3.23%.

On to `Cc1cccc(OCC(=O)NCc2ccccc2)c1`, for which the “hERG current change (%, negative = inhibition) at 10uM” value is 13.6%.

As to `O=C(OCCCN=C1NS(=O)(=O)c2ccccc21)C1CC(=O)N(c2ccc(Cl)cc2)C1` (stereo not drawn), the “hERG current change (%, negative = inhibition) at 10uM” value was -58.7%.

As for `CCOC(=O)c1c(-c2ccccc2)csc1NC(=O)c1nn(CC)cc1Br`, the “hERG current change (%, negative = inhibition) at 10uM” value is on record as 6.4%.

Consider `CC(C)C(=O)Nc1ccc(C(=O)NNC(=O)c2ccco2)cc1`, for which the “hERG current change (%, negative = inhibition) at 10uM” value worked out at 7.75%.

Take `CC(=O)Nc1ccccc1NC(=O)C/C(C)=N/NC(=O)Cc1cccc2ccccc12`: the “hERG current change (%, negative = inhibition) at 10uM” value is given as 10.8%.

With `CCOC(=O)c1cnc2ccc(C(=O)OC)cc2c1NCCN1CCOCC1`, the “hERG current change (%, negative = inhibition) at 10uM” value is on record as -30.2%.

Consider `COC(=O)CSc1nnc(COc2ccc([N+](=O)[O-])cc2)n1C`, for which the “hERG current change (%, negative = inhibition) at 10uM” value was found to be -47.6%.
